Reference: ChEMBL document CHEMBL2218924, “A broad activity screen in support of a chemogenomic map for kinase signalling research and drug discovery” (Biochem J, 2013)

Legend:
[1] = target: Serine/threonine-protein kinase PAK 4 (Homo sapiens) (UniProt O96013); conditions: at 1 µM
[2] = target: Serine/threonine-protein kinase PAK 4 (Homo sapiens) (UniProt O96013); conditions: at 10 µM
[3] = target: Serine/threonine-protein kinase PAK 5 (Homo sapiens) (UniProt Q9P286); conditions: at 10 µM
[4] = target: Serine/threonine-protein kinase PAK 6 (Homo sapiens) (UniProt Q9NQU5); conditions: at 1 µM
Sequence of Serine/threonine-protein kinase PAK 6 (Homo sapiens) (Q9NQU5 whole entry, looked up, the tested form may be a part): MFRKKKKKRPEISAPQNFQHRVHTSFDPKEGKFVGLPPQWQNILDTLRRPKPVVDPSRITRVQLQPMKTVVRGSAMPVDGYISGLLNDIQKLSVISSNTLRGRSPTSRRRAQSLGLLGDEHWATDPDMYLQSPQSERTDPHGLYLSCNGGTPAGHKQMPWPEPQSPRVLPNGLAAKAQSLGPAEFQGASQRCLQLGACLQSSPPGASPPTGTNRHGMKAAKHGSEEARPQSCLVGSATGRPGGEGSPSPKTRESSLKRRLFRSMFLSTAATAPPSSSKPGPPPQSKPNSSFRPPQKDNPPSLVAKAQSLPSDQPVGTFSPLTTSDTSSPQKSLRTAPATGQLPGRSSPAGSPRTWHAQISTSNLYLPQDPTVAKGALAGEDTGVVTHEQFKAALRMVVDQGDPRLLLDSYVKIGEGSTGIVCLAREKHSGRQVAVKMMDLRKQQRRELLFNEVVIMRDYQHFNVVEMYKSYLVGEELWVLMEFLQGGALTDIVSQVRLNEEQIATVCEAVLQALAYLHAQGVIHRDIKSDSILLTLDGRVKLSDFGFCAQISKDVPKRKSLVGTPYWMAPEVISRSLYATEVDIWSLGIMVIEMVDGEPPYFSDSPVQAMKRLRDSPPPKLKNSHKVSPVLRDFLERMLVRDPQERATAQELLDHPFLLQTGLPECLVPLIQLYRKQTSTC

[5] = target: Serine/threonine-protein kinase PAK 6 (Homo sapiens) (UniProt Q9NQU5); conditions: at 10 µM
[6] = target: PAS domain-containing serine/threonine-protein kinase (Homo sapiens) (UniProt Q96RG2); conditions: at 10 µM
Sequence of PAS domain-containing serine/threonine-protein kinase (Homo sapiens) (Q96RG2 whole entry, the tested form may be a part): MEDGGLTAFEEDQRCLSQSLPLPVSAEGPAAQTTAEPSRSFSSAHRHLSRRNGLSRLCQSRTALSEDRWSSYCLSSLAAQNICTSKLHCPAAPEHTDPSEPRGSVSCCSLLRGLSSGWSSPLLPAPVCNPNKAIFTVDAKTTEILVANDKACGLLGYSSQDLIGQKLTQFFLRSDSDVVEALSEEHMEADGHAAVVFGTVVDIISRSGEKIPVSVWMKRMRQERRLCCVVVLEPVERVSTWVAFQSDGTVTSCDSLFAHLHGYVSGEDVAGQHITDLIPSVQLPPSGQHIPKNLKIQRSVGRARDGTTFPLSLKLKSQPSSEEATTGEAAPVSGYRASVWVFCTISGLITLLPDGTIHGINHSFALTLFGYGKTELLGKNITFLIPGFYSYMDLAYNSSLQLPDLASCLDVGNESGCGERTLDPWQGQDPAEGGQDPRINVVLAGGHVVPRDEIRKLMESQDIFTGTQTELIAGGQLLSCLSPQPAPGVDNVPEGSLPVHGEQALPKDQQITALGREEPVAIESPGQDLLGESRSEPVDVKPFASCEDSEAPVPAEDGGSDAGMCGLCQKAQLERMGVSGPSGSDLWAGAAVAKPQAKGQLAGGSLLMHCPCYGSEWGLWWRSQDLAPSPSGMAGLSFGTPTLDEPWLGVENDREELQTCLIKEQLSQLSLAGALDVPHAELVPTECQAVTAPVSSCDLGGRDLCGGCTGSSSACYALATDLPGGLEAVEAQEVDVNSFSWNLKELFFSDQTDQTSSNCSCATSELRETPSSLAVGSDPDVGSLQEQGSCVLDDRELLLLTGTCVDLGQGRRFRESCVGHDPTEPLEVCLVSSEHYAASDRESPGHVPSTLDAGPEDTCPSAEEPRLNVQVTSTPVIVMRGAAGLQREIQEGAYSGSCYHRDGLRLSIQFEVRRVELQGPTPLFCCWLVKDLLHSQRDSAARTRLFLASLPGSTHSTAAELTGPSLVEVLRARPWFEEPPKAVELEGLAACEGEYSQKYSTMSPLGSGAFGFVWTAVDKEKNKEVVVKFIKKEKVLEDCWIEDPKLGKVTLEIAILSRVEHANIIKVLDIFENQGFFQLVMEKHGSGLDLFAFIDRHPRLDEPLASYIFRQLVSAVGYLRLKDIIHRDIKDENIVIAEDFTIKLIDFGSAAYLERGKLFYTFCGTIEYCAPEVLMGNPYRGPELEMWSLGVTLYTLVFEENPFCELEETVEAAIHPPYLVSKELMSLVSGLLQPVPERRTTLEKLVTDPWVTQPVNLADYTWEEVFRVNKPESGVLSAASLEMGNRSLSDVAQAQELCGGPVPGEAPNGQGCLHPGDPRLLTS

[7] = target: Activated CDC42 kinase 1 (Homo sapiens) (UniProt Q07912); conditions: at 1 µM
[8] = target: Activated CDC42 kinase 1 (Homo sapiens) (UniProt Q07912); conditions: at 10 µM
[9] = target: ALK tyrosine kinase receptor (Homo sapiens) (UniProt Q9UM73); conditions: at 1 µM
[10] = target: ALK tyrosine kinase receptor (Homo sapiens) (UniProt Q9UM73); conditions: at 10 µM
[11] = target: T1, Activin receptor type-1B (Homo sapiens) (UniProt P36896); conditions: at 1 µM
T1 sequence (whole entry): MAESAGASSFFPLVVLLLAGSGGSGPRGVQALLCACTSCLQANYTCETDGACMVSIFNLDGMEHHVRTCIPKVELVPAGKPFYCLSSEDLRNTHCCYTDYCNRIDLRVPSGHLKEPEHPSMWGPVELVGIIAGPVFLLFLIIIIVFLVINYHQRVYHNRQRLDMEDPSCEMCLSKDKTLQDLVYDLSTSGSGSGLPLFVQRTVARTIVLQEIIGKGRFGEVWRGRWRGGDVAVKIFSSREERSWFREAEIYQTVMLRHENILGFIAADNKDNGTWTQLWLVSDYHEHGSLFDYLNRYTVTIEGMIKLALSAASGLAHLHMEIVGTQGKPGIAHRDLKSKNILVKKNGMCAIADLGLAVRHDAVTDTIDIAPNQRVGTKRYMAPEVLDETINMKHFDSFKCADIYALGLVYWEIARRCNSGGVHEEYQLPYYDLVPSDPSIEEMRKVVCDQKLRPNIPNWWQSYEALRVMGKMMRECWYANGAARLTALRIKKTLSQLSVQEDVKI

[12] = target: T2, AMP-activated protein kinase (AMPK) alpha-1/beta-1/gamma-1 (Homo sapiens) (UniProt P54619+Q9Y478+Q13131); conditions: at 1 µM
T2 sequence (P54619 whole entry): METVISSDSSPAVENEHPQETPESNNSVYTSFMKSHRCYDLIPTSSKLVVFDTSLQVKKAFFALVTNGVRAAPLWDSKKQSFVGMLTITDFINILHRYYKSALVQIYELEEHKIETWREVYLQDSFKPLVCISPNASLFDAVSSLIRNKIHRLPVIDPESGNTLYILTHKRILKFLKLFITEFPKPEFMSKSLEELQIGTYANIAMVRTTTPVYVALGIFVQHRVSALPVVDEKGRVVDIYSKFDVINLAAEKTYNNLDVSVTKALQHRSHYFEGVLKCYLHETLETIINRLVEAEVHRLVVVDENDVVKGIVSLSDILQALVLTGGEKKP
T2 sequence (Q13131 whole entry partner): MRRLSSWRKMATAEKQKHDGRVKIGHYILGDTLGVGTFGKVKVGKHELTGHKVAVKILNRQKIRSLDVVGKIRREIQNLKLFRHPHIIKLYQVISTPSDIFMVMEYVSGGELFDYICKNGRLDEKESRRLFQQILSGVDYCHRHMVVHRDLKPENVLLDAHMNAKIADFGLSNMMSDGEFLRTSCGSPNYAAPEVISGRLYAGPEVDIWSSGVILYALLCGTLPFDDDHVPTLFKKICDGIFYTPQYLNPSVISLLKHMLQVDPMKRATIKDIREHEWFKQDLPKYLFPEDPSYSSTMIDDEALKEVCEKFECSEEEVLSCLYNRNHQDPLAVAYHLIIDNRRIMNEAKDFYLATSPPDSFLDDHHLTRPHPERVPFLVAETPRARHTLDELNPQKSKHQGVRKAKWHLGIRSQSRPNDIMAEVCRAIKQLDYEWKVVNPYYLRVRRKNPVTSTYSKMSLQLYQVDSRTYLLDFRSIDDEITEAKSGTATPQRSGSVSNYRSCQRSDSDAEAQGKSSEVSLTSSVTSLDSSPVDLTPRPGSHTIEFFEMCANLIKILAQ
T2 sequence (Q9Y478 2-270 partner limits assumed): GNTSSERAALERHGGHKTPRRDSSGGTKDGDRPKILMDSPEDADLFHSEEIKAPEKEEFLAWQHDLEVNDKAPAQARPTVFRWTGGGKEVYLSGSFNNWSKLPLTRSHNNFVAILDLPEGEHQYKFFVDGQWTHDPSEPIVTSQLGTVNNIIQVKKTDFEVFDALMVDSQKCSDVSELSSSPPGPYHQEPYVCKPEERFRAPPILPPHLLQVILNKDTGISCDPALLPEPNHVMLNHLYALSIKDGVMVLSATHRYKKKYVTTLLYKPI

[13] = target: T2, AMP-activated protein kinase (AMPK) alpha-1/beta-1/gamma-1 (Homo sapiens); conditions: at 10 µM
[14] = target: T3, AMP-activated protein kinase, AMPK (Homo sapiens) (UniProt P54646+O43741+P54619+Q9UGJ0+Q9Y478+Q13131+Q9UGI9); conditions: at 1 µM
[15] = target: T3, AMP-activated protein kinase, AMPK (Homo sapiens); conditions: at 10 µM
[16] = target: T4, NUAK family SNF1-like kinase 1 (Homo sapiens) (UniProt O60285); conditions: at 1 µM
T4 sequence (whole entry): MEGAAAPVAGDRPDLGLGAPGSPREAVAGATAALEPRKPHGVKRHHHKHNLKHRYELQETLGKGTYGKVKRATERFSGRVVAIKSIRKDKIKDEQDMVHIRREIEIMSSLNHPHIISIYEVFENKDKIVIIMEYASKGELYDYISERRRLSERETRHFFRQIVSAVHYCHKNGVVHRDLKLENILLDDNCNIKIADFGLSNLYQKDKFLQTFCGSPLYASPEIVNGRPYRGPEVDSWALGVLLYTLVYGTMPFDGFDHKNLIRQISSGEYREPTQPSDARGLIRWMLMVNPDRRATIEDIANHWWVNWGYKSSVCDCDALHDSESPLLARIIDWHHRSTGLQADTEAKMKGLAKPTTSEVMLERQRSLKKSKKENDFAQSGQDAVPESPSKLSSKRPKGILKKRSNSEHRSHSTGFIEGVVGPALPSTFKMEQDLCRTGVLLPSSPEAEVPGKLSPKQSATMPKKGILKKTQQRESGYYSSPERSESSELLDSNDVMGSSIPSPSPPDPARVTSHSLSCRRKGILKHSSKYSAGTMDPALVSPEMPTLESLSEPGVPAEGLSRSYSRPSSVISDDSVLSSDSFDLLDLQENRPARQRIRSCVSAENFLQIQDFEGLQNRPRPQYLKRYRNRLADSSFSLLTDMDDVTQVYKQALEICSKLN

[17] = target: T4, NUAK family SNF1-like kinase 1 (Homo sapiens); conditions: at 10 µM
[18] = target: T5, Mitogen-activated protein kinase kinase kinase 5 (Homo sapiens) (UniProt Q99683); conditions: at 1 µM
T5 sequence (whole entry): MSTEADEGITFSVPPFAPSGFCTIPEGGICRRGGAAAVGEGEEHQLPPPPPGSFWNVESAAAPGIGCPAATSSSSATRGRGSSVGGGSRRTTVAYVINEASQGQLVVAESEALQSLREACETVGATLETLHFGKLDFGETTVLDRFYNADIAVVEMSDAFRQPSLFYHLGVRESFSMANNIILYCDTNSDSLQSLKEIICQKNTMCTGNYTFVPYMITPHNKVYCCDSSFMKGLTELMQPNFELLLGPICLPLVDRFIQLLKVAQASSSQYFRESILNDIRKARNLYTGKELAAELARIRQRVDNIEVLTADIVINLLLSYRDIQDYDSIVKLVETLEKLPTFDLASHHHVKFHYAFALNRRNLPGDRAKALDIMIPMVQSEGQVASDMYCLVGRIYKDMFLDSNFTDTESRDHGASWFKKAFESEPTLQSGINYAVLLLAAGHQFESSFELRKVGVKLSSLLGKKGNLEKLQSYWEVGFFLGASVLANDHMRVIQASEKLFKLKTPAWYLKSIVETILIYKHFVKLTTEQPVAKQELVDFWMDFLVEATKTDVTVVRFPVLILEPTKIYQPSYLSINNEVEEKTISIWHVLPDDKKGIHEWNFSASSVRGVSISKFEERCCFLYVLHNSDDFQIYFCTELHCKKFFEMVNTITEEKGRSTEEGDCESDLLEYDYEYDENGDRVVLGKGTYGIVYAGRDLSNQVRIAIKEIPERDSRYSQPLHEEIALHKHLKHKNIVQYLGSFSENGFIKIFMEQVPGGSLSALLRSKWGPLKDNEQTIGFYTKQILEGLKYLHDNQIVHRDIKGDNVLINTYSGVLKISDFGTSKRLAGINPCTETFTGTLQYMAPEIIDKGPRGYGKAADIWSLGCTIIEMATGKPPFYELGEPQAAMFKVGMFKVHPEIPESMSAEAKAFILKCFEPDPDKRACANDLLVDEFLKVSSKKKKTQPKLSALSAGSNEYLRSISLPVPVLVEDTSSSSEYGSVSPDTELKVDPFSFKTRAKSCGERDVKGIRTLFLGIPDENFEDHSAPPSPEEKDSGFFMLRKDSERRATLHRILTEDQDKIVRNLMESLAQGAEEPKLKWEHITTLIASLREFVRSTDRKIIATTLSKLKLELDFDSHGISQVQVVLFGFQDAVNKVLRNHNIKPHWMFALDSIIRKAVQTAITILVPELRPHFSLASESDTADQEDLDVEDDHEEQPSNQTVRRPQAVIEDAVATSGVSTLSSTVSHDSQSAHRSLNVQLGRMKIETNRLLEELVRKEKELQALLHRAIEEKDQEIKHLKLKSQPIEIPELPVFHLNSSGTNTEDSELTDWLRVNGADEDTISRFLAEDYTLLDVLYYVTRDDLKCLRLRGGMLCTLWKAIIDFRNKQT

[19] = target: T1, Activin receptor type-1B (Homo sapiens); conditions: at 10 µM
[20] = target: Serine/threonine-protein kinase PAK 5 (Homo sapiens) (UniProt Q9P286); conditions: at 1 µM

Sequence of Serine/threonine-protein kinase PAK 4 (Homo sapiens) (O96013 whole entry, looked up): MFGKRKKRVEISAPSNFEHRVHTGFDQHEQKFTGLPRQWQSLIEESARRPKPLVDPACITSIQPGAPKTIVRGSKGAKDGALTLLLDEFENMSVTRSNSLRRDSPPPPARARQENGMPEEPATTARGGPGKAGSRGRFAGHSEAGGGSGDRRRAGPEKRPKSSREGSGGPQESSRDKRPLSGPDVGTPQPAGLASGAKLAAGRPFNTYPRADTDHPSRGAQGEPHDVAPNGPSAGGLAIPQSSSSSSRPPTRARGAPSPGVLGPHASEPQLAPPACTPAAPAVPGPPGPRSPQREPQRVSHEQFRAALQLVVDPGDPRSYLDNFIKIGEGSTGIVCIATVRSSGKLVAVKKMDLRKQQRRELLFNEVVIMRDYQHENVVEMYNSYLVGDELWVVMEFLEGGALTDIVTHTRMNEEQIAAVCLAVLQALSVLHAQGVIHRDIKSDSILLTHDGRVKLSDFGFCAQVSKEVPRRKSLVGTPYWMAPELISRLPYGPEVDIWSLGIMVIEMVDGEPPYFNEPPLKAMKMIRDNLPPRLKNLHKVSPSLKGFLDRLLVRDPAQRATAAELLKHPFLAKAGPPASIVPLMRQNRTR
Sequence of Serine/threonine-protein kinase PAK 5 (Homo sapiens) (Q9P286 whole entry, looked up): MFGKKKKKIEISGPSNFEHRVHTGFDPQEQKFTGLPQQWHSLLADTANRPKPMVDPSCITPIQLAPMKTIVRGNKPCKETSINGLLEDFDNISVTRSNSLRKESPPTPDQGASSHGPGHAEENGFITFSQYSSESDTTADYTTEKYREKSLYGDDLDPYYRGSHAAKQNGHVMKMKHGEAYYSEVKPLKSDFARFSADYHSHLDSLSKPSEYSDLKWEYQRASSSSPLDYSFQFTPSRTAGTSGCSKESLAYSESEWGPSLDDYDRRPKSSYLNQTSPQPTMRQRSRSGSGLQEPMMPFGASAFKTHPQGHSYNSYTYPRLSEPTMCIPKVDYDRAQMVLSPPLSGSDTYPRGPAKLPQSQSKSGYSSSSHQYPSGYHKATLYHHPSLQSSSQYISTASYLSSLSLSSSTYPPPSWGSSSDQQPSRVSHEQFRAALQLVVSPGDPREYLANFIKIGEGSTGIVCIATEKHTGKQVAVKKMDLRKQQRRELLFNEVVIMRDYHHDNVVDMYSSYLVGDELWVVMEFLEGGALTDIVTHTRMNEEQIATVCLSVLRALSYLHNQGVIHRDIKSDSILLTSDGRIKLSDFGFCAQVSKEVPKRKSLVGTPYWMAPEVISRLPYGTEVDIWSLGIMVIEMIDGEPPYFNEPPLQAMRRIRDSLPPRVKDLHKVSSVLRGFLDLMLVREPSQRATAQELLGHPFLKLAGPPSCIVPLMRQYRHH

Row | Structure (SMILES) | residual activity [1] [%] | residual activity [2] [%] | residual activity [3] [%] | residual activity [4] [%] | residual activity [5] [%] | residual activity [6] [%] | residual activity [7] [%] | residual activity [8] [%] | residual activity [9] [%] | residual activity [10] [%] | residual activity [11] [%] | residual activity [12] [%] | residual activity [13] [%] | residual activity [14] [%] | residual activity [15] [%] | residual activity [16] [%] | residual activity [17] [%] | residual activity [18] [%] | residual activity [19] [%] | residual activity [20] [%]
1 | O=C1NC(=O)c2c1c1c3ccccc3[nH]c1n1cncc21 | 81 | 82 | 91 | 98 | 73 | 26 | 38 | 23 | 77 | 48 | 97 | 49 | 34 | 38 | 29 | 15 | 13 | 99 | – | –
2 | CN(C)S(=O)(=O)c1ccc2c(c1)/C(=C/c1cc3c([nH]1)CCCC3)C(=O)N2 | 74 | 69 | – | 76 | 50 | – | 13 | 8 | 44 | 29 | 111 | 43 | 29 | 45 | 37 | 10 | 3 | – | 56 | –
3 | O=c1cc(N2CCOCC2)oc2c1ccc1ccccc12 | 94 | 94 | 81 | – | 94 | 88 | 90 | 77 | 81 | – | – | 110 | 94 | 105 | 90 | 101 | 85 | 88 | 104 | 94
4 | NC(=O)Nc1sc(-c2ccc(F)cc2)cc1C(N)=O | 55 | 14 | 27 | 88 | 40 | 96 | 10 | 2 | 78 | 31 | – | 69 | 27 | 66 | 25 | – | – | – | – | 67
5 | COc1ccc(-c2cnc3c(-c4ccsc4)cnn3c2)cc1 | 99 | 94 | – | – | – | 94 | 71 | 68 | – | – | 126 | – | – | 88 | 79 | – | – | 82 | 88 | 94
6 | Cn1sc(=O)n(Cc2ccccc2)c1=O | 94 | 89 | 94 | 96 | 94 | 138 | 77 | 64 | 64 | 71 | – | 83 | 82 | 89 | 90 | – | – | 81 | – | 97
7 | Oc1cccc(-c2nc(N3CCOCC3)c3oc4ncccc4c3n2)c1 | 100 | 93 | 84 | 100 | 78 | – | 78 | 69 | – | – | 148 | – | – | – | – | 98 | 99 | – | 92 | 84
8 | O=C1Cc2c([nH]c3ccc(Br)cc23)-c2ccccc2N1 | 25 | 3 | 17 | – | – | – | 24 | 3 | 88 | 56 | – | 75 | 44 | – | – | 13 | 2 | – | 72 | 35
9 | O=C1Nc2ccc(Cl)cc2/C1=C/c1cc(Cl)c(O)c(Cl)c1 | 91 | 68 | 62 | – | – | 29 | 48 | 7 | 68 | 19 | – | 79 | 40 | 77 | 40 | 69 | 50 | 93 | – | 73
10 | O=C(c1cc2cc(O)ccc2[nH]1)c1cc2cc(O)ccc2[nH]1 | 71 | 30 | – | 83 | 52 | – | 64 | 24 | 68 | 58 | 111 | 16 | 1 | 13 | 3 | 65 | 20 | – | – | –
11 | CCCCc1c(-c2ccc(OC)cc2)[nH]c2nccnc12 | 60 | 68 | 64 | 92 | 60 | – | 24 | 5 | 70 | 31 | 81 | 82 | – | 74 | 92 | 15 | 22 | – | 39 | 63
12 | O=C1NC(=O)C(c2c[nH]c3ccccc23)=C1c1c[nH]c2ccccc12 | 98 | 65 | – | – | 77 | 39 | 73 | 21 | – | 44 | 114 | 72 | 15 | 66 | 10 | 83 | 24 | – | 75 | 99
13 | CCN(CC)CCNC(=O)c1c(C)[nH]c(/C=C2\C(=O)Nc3ccc(Cl)cc32)c1C | 52 | 11 | 8 | 73 | 28 | 49 | 25 | 1 | 8 | 2 | 126 | 7 | 3 | 4 | 4 | 6 | 6 | 60 | 99 | 30
14 | O=C(O)/C=C/c1cc(Br)c(Br)c(Br)c1Br | 108 | 101 | 82 | 102 | 76 | 6 | 79 | 63 | 88 | 87 | – | 101 | 56 | 94 | 76 | 102 | 94 | 98 | 85 | –
15 | CC(C)c1nn(-c2c(Cl)cccc2Cl)c2nc(Cc3ccc(OCCO)cc3)[nH]c(=O)c12 | 84 | 32 | 21 | 79 | 51 | – | 63 | 31 | 78 | 42 | – | 93 | 71 | 87 | 74 | 96 | 72 | 95 | – | 73
